About 3,800 (1.1%) of roughly 360,000 compounds were called active. Only a selection was taken, and actives are over-represented in it overall. Unmarked numbers belong to inactive results.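 The calls were made as follows: active = compounds causing at least 50% loss of cell viability in the single-dose screen, relative to plate controls; inactive = the rest.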
Assay: TRAIL-exposed caspase-8 expressing cell killing – NB7+C8 cells, ATPlite luminescence, TRAIL sensitizer project, primary screen (AID 624354)
Settings: at 10 µM, hits give high values
With C=CCNC(=O)c1ccc2c3n(nc2c1)-c1ccc(C)cc1CO3 the inhibition (viability loss, TRAIL sensitization) was 47.7%. Cc1ccc(NC(=O)CCC(=O)N2CCC(c3ccccc3)=N2)cc1S(=O)(=O)N1CCCCC1 showed an inhibition (viability loss, TRAIL sensitization) of 18.8%. Work on C[C@@H]1CN([C@@H](C)CO)C(=O)c2cc(NS(C)(=O)=O)ccc2O[C@@H](C)CCCCO[C@H]1CN(C)C(=O)Nc1ccc2c(c1)OCO2 yielded an inhibition (viability loss, TRAIL sensitization) of -14.6%. CN(C(=O)Nc1ccc(Cl)cc1)n1cnc2ccccc2c1=O gave an inhibition (viability loss, TRAIL sensitization) of 7.39%. In the case of Cc1ccc(S(=O)(=O)NCc2cn3ccsc3n2)c(C)c1, the inhibition (viability loss, TRAIL sensitization) is reported as -5.68%. Cc1nc2ccc(S(=O)(=O)NCC(=O)NCCN3CCCCC3C)cc2s1 (centres undefined) gave an inhibition (viability loss, TRAIL sensitization) of -1.47%. Molecule C=C1C(=O)[C@]23C[C@H]1CCC2[C@@]1(C)C(C[C@@H]3O)[C@](C)(C(=O)O)CC[C@@H]1O (some centres undefined) has an inhibition (viability loss, TRAIL sensitization) of 25.6%. With O=C(Nc1ccccc1)c1ccc2c(c1)OCCCO2 the inhibition (viability loss, TRAIL sensitization) was 78% (active). With CC1CCCC(NC(=O)c2cc(-c3ccncc3)nc3ccccc23)C1C (centres undefined) the inhibition (viability loss, TRAIL sensitization) was 11.9%. In the case of CCCNc1c(N)c(=O)c1=O, the inhibition (viability loss, TRAIL sensitization) is reported as -1.54%. In the case of O=c1c2cc(-c3ccccc3)sc2nc2n1N=C(c1cccs1)CS2, the inhibition (viability loss, TRAIL sensitization) is reported as 56.6% (active). In the case of COc1cccc(CNC(=O)C2CCCN(S(=O)(=O)N3CC(C)CC(C)C3)C2)c1 (centres undefined), the inhibition (viability loss, TRAIL sensitization) is reported as -1.49%. In the case of Cc1oc2c(F)c(F)c(F)c(F)c2c1S(=O)(=O)Nc1cccc(C(F)(F)F)c1, the inhibition (viability loss, TRAIL sensitization) is reported as 29.6%. In the case of O=C(Nc1nc2ccc([N+](=O)[O-])cc2s1)c1ccncc1, the inhibition (viability loss, TRAIL sensitization) is reported as 53.2% (active). In the case of CN(C)C(=O)CCc1ccc2c3c([nH]c2c1)[C@]1(CCc2ccccc2)[C@@H](C(=O)N2CCCCC2)C[C@H](CC(=O)NCCC2=CCCCC2)C(=O)N1CC3, the inhibition (viability loss, TRAIL sensitization) is reported as 13.2%. CC(C)NC(=O)N1CCN(c2ccncc2S(=O)(=O)N2CCCCC2)CC1 gave an inhibition (viability loss, TRAIL sensitization) of -3.19%. Molecule Cc1cc([N+](=O)[O-])ccc1NCc1cccc([N+](=O)[O-])c1 has an inhibition (viability loss, TRAIL sensitization) of 0.71%. With COc1ccc(S(=O)(=O)N2CCOCC2)cc1NC(=O)CC1CC2CCC1C2 (centres undefined) the inhibition (viability loss, TRAIL sensitization) was -19.8%. For O=C(NNC(=O)c1cc(S(=O)(=O)N2CCCCC2)ccc1Cl)c1ccccc1O, the inhibition (viability loss, TRAIL sensitization) was 14%. Molecule C/C(=N\NC(=O)COc1ccc(C)cc1[N+](=O)[O-])c1ccc2c(c1)OCCO2 has an inhibition (viability loss, TRAIL sensitization) of -2.67%. With CC1(C)CC(=O)C=C(NC2CC(C)(C)NC(C)(C)C2)C1 the inhibition (viability loss, TRAIL sensitization) was -7.42%. CC1CCN(C(=O)c2cccc(S(=O)(=O)N3CCCc4ccccc43)c2)CC1 gave an inhibition (viability loss, TRAIL sensitization) of 9.56%. Molecule Cc1ccc(-c2ccnc3[nH]n(-c4ccccc4)c(=O)c23)cc1 has an inhibition (viability loss, TRAIL sensitization) of -11.3%. Work on CCOC(=O)C(NS(=O)(=O)c1ccc(C)cc1)(C(F)(F)F)P(=O)(OCC(C)C)OCC(C)C (centres undefined) yielded an inhibition (viability loss, TRAIL sensitization) of 27.5%. With Cc1nc(N2CCCC2C(=O)O)c2oc3ccccc3c2n1 (centres undefined) the inhibition (viability loss, TRAIL sensitization) was -12.2%. Work on Cc1ccc(NC(=O)CCOc2ccccc2)cc1S(=O)(=O)Nc1ccccc1Cl yielded an inhibition (viability loss, TRAIL sensitization) of 5.58%. For O=C(Cn1c2[n+](c3ccc(C(F)(F)F)cc31)CCCCC2)Nc1c(F)cccc1F, the inhibition (viability loss, TRAIL sensitization) was 3.77%. With O=C(CC(O)(C(F)(F)F)C(F)(F)F)Nc1ccc(Cl)c(Cl)c1 the inhibition (viability loss, TRAIL sensitization) was 62.6% (active). CN(C)C(=O)c1cccc(-c2cnc3c(NC=O)cc(-c4ccc(F)cc4)cn23)c1 showed an inhibition (viability loss, TRAIL sensitization) of 16.1%. Molecule Cc1cc(Cl)c2oc(C(=O)N3CCC(O)(c4ccccc4)CC3)c(C)c2c1 has an inhibition (viability loss, TRAIL sensitization) of 12.6%. Molecule O=C(CSc1ncnc2c1nnn2Cc1ccc(F)cc1)NC1CCCC1 has an inhibition (viability loss, TRAIL sensitization) of -9.39%. With CC(=O)Nc1cccc(C(=O)OCN2C(=O)c3ccccc3C2=O)c1 the inhibition (viability loss, TRAIL sensitization) was -5.54%. Work on CC(=O)N(Cc1cc(=O)[nH]c2ccccc12)c1ccc(C)cc1C yielded an inhibition (viability loss, TRAIL sensitization) of 1.98%. In the case of COc1ccc(OC)c(Cc2cnc3nc(N)nc(N)c3c2C)c1, the inhibition (viability loss, TRAIL sensitization) is reported as 84% (active). With O=C(CNS(=O)(=O)c1ccc(Br)s1)NCc1ccc2c(c1)OCO2 the inhibition (viability loss, TRAIL sensitization) was 0.95%. OCCCNC(c1ccccc1)c1ccc(O)cc1 (centres undefined) showed an inhibition (viability loss, TRAIL sensitization) of 20.3%. Work on CC(=O)c1cccc(-c2cnc3c(NC=O)cc(-c4ccc(N(C)C)cc4)cn23)c1 yielded an inhibition (viability loss, TRAIL sensitization) of 17.5%. With COC(=O)c1c(NC(=O)COc2ccc(Cl)cc2Cl)sc2c1CC(C)(C)NC2(C)C the inhibition (viability loss, TRAIL sensitization) was 92.1% (active). For O=C(CN1C(=O)c2ccccc2S1(=O)=O)N1CCc2ccccc21, the inhibition (viability loss, TRAIL sensitization) was 61.8% (active). In the case of CCCCCc1c(-c2ccc(OC)c(OC)c2)ncn1CCc1ccccc1OC, the inhibition (viability loss, TRAIL sensitization) is reported as 51.2% (active). Work on CCOC(=O)CCc1c(C)c2ccc(OCc3nn[nH]n3)c(C)c2oc1=O yielded an inhibition (viability loss, TRAIL sensitization) of -5.29%. COc1ccc2c(c1)cc1n2CCN=C1NN showed an inhibition (viability loss, TRAIL sensitization) of 6.58%. For COc1ccc(-c2nc3ccc(Br)cn3c2Cc2ccc(C)cc2)cc1OC, the inhibition (viability loss, TRAIL sensitization) was 3.92%. CCOC(=O)c1c(NC(=O)COC(=O)c2ccc(S(=O)(=O)C(F)F)cc2)sc(C(=O)N(C)C)c1C gave an inhibition (viability loss, TRAIL sensitization) of -18.3%. With CNC(=S)N1N=C(c2ccccc2)CC1c1ccc(Br)cc1 (centres undefined) the inhibition (viability loss, TRAIL sensitization) was 79.2% (active). For Cc1ccc(NNC(=O)C2CCC2)cc1C, the inhibition (viability loss, TRAIL sensitization) was -7.51%. In the case of O=C(O)c1ccc(N/N=C/c2ccc3ncccc3c2)cc1, the inhibition (viability loss, TRAIL sensitization) is reported as 18.4%. In the case of Cc1ccc(N/C=C/C(=O)c2ccccc2)cc1C, the inhibition (viability loss, TRAIL sensitization) is reported as 78.5% (active). Work on CNc1nc(SC)nc(N(C#N)CC(=O)OC)n1 yielded an inhibition (viability loss, TRAIL sensitization) of -0.928%. With O=C(NC1=CC(=O)c2ccccc2C1=O)c1ccccc1 the inhibition (viability loss, TRAIL sensitization) was 94.6% (active). With CCOC(=O)C1CCN(C(=O)Cn2nc(C)c3c(C)n(-c4ccccc4)nc3c2=O)CC1 the inhibition (viability loss, TRAIL sensitization) was -20.8%. In the case of CN1CCC(OC(=O)COc2ccc(Cl)cc2Cl)CC1, the inhibition (viability loss, TRAIL sensitization) is reported as -7.75%. In the case of CC(=O)Nc1cccc(C(=O)OCC(=O)c2ccc3c(c2)OCO3)c1, the inhibition (viability loss, TRAIL sensitization) is reported as 61.4% (active). With CCOc1ccc(C(C)=O)cc1CSc1nnc(-c2ccncc2)n1CCOC the inhibition (viability loss, TRAIL sensitization) was -21.1%. COc1cc(NC(=O)c2ccc(-c3csc(C)n3)cc2)c(OC)cc1Cl showed an inhibition (viability loss, TRAIL sensitization) of 25.1%. In the case of COc1cccc(C(NC(C)=O)c2nc(-c3ccccc3OC)cs2)c1 (centres undefined), the inhibition (viability loss, TRAIL sensitization) is reported as 2.76%. CC1(C(=O)NS(=O)(=O)C2CC2)CCCN(C(=O)CSc2ccccc2)C1 (centres undefined) gave an inhibition (viability loss, TRAIL sensitization) of -10.3%. COc1cccc(-c2sc3ccc(OC)cc3c2-c2ccc(OCCN3CCCCC3)cc2)c1 gave an inhibition (viability loss, TRAIL sensitization) of 12.9%. With CCOc1ccc(NC(=O)CCCCCN2C(=O)[C@@H]3Cc4ccccc4CN3C2=O)cc1 the inhibition (viability loss, TRAIL sensitization) was 9.4%.
